The test system of assay [1] is Human papillomavirus type 1a protein E7 (residues 44-93). Briefly: HPV1a E7 fragment binders on microarrays, primary screen, biochemical, small-molecule microarray, residues 44-93, 635 nm fluorescence (AID 1108).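 Further: E7 fragment applied at 1 µg/mL in TBST for 1 h at 4 C; score combines spot fluorescence with its signal to noise ratio.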 The settings on record: small-molecule microarray binding, fluorescence 635 nm; higher = more signal.
Assay [2] in a line: modulators of HCV replicon luciferase signal, primary screen, HCV replication inhibitor project, Huh7 cells, luciferase reporter (AID 1109).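 Further: huh7 hepatoma cells harbouring a luciferase neomycin HCV replicon reporter; luciferase luminescence as measure of HCV replicon replication; test concentration not given here.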 The settings on record: 48 h, higher = more signal. Background: In antiviral work, replicon cells carry a viral genome segment that copies itself.
The target in assay [3] is Left-right determination factor 2 (Homo sapiens) (UniProt O00292). The experiment in a line: LEFTY2 binders on small-molecule microarrays, primary screen, biochemical, small-molecule microarray, 635 nm fluorescence scan (AID 1110). The settings on record: LEFTY2 binding, higher = more signal.
Chain of Left-right determination factor 2 (Homo sapiens) (O00292 whole entry, looked up): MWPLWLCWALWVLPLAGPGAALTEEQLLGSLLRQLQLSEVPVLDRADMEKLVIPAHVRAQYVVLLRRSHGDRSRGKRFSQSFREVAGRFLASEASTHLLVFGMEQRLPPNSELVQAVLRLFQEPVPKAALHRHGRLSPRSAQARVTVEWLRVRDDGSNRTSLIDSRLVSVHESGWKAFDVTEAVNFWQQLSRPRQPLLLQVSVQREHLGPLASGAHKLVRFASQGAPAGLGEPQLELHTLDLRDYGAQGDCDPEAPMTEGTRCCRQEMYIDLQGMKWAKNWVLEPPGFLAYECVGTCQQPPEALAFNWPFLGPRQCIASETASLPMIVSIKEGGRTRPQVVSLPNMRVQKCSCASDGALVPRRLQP
The target of assay [4] is Calmodulin-1 (Homo sapiens) (UniProt P0DP23). The experiment in a line: CALM1 binders on microarrays, EGTA buffer, profiling panel, biochemical, small-molecule microarray, Cy5-labelled CALM1 (AID 1111).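 Further: labelled calmodulin applied in Tris saline Tween buffer holding calcium plus EGTA and DTT.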 The settings on record: Cy5-CALM1 binding fluorescence, higher = more signal.
For assay [5] the target is unchanged. Briefly: calcium-bound CALM1 binders on microarrays, profiling panel, artefact control for SMM control-protein annotation, biochemical, small-molecule microarray, Cy5-labelled CALM1, plus calcium (AID 1112).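 Further: score merges spot fluorescence with signal to noise from triplicate slides.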 The settings on record: Cy5-CALM1 binding fluorescence, higher = more signal.
The nature of assay [6]: small-molecule microarray binders of probe aWnt5a, primary screen, biochemical, biotinylated probe, 635/667 nm fluorescence (AID 1113).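 Further: score merges 667 nm fluorescence intensity with signal-to-noise per printed feature.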 The settings on record: higher = more signal.
Assay [7] can be described thus: small-molecule microarray binders of probe aShh, primary screen, biochemical, biotinylated probe, 635/667 nm fluorescence (AID 1114).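 Further: probe is biotin-labelled aShh protein from a stem cell growth factor screen; measures binding of labelled protein to compounds printed on the slide; score merges feature fluorescence at 667 nm with signal-to-noise.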 The settings on record: higher = more signal.
Assay [8] can be described thus: small-molecule microarray binders of probe aNog, primary screen, biochemical, biotinylated probe, 635/667 nm fluorescence (AID 1115).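 Further: probe is biotinylated aNog protein used at 0.15 µg/mL for 1 h at 4 C; z-score combines 667 nm fluorescence of each spot with its signal to noise.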 The settings on record: higher = more signal.
The target of assay [9] is Torsin-1A-interacting protein 1 (Homo sapiens) (UniProt Q5JTV8). Briefly: LAP1 binders from COS7 cell lysate, primary screen, small-molecule microarray, 635/667 nm fluorescence (AID 1116). The settings on record: COS7-hLAP1 lysate binding, 635 nm fluorescence, higher = more signal.
Chain of Torsin-1A-interacting protein 1 (Homo sapiens) (Q5JTV8 whole entry, looked up): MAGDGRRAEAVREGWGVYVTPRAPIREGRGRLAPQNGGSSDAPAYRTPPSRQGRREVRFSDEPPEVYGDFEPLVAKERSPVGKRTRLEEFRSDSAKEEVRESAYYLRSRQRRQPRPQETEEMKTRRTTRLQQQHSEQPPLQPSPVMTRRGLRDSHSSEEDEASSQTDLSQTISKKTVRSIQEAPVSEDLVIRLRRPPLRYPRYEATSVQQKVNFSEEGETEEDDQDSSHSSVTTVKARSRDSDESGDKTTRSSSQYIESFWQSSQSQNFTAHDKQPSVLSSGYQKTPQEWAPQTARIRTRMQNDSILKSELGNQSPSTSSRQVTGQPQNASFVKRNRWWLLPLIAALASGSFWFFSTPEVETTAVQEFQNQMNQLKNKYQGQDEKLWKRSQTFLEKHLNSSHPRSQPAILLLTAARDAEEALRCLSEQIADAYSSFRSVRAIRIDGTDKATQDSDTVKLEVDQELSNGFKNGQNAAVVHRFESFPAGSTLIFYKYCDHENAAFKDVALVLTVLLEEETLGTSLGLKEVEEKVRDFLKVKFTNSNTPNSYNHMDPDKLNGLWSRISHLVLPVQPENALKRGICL
The target in assay [10] is Alpha-bungarotoxin (Bungarus multicinctus) (UniProt P60615). Briefly: alpha-bungarotoxin binders on microarray, profiling panel, artefact control for SMM control protein annotation, biochemical, small-molecule microarray, Alexa647 label, 635/667 nm fluorescence (AID 1117). The settings on record: alpha-BTX-A647 binding fluorescence, higher = more signal.
Chain of Alpha-bungarotoxin (Bungarus multicinctus) (P60615 whole entry, looked up): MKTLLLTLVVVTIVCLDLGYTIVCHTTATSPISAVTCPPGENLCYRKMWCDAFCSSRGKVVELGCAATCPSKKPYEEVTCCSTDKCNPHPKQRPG

In the case of `CO[C@H]1O[C@H](CO)[C@@H](OC(=O)Nc2cccc(F)c2)[C@H](OC(=O)Nc2ccccc2)[C@@H]1OC(=O)Nc1ccccc1`, the composite z-score in assay [1] was 1.26; in assay [3], 0.071; in assay [4], 0.471; in assay [5] it was -0.365; in assay [6], 0.0257; in assay [7], 0.365. Moreover, the composite z-score in assay [8] came to 0.883; in assay [9], 0.642; in [10], 0.0941. In assay [2], the z-score was -3.23.
`CN1C(=O)C2C=CC(C(O)c3ccco3)N(Nc3ccccc3)C2C1=O` (stereo not given): the composite z-score in assay [1] was 0.282; in assay [3], 0.232; in assay [4] it was -0.276; in [5], -0.833; in assay [6], -0.0192; in assay [7] it was 0.199. The composite z-score was -0.165 in assay [8], 0.272 in assay [9] and 0.35 in assay [10]. For the same compound, the z-score in assay [2] came out at 0.0751.
Take `CC#CC(=O)Oc1ccccc1C=CC(=O)OCC`: the composite z-score in assay [1] was 0.793; in assay [3], 0.136; in assay [4] it was 0.0515; in assay [5], -0.27; in assay [6], -0.096; in [7] it was -0.0709. Besides, the composite z-score in [8] was -0.256; in [9], 0.045; in [10], 0.115. Also, the z-score in assay [2] was -2.16.
Consider `O=C1O[C@H](c2ccccc2)[C@H](c2ccccc2)N2[C@H]1[C@@H](C(=O)N1CCCCCCC1)[C@]1(C(=O)Nc3ccc(C#CC4=CCCCC4)cc31)[C@H]2c1ccc(OCCO)cc1`, for which the composite z-score is 1.54 in [1]; 1.63 in assay [3]; 2.6 in [4]; 1.28 in [5]; 1.32 in assay [6]; 3.1 in [7]. The composite z-score is 2.93 in assay [8], 3.47 in [9] and 3.42 in [10]. In addition, the z-score in [2] is -2.06.
As to `COC(=O)[C@@]1(Cc2ccc(OC)cc2)[C@H]2c3cc(C(=O)N(C)C)n(CCc4ccccn4)c3C[C@H]2CN1C(=O)c1ccccc1`, the composite z-score was 0.263 in [1]; -0.288 in assay [3]; 0.993 in assay [4]; 0.93 in assay [5]; 0.675 in assay [6]; 1.31 in assay [7]. Moreover, the composite z-score in [8] turned out to be 0.854; in [9], 1.01; in assay [10] it was 0.248. The z-score in [2] was -0.845.
As to `COc1cc(COC(C)=O)ccc1OC(C)=O`, the composite z-score is 0.793 in [1]; 0.44 in assay [3]; 0.434 in assay [4]; -0.156 in [5]; 0.731 in assay [6]; -0.093 in [7]. Moreover, the values for the composite z-score in [8], in [9] and in assay [10] were -0.0878, 0.299 and -0.0551, respectively. Also, the z-score in assay [2] was -0.785.
For the compound `CN(C)C(=O)[C@]1(Cc2ccccc2N=[N+]=[N-])N=C(c2ccc(OCCCO)cc2)O[C@@H]1c1ccccc1N=[N+]=[N-]`, the composite z-score in assay [1] is 1.38; in assay [3] it was 0.116; in assay [4], 1.7; in assay [5], 0.497; in assay [6], -0.0179; in [7], 0.0796. The results for the composite z-score in assay [8], in [9] and in assay [10] were 1.39, 2.54 and 1.22, respectively. This compound gave a z-score in assay [2] of -2.69.
As for `CC1(C)[C@@H]2CC(C(O)C3C=CC4C(=O)N(Cc5ccccc5)C(=O)C4N3n3cnnc3)=C[C@H]1C2` (stereo not given in full), the composite z-score in assay [1] is 1.4; in assay [3] it was 0.223; in [4], 0.549; in [5], -0.0552; in assay [6], 0.0374; in assay [7], -0.271. In addition, the composite z-score is -0.0304 in [8], 0.187 in [9] and 0.6 in assay [10]. Also, in [2], the z-score is -0.254.
With `C[C@H]1NC(=O)[C@@]23C(=O)N[C@@H](Cc4ccccc4)C2[C@H](C)[C@@]2(C)O[C@H]2C3/C=C/C/C=C\CNC(=O)[C@@H]2CCCN2C1=O` (stereo not given in full), the composite z-score in assay [1] is 0.209; in assay [3], 0.297; in [4], 0.339; in assay [5], -0.52; in [6] it was -0.0593; in [7], -0.0035. The composite z-score was -0.0841 in assay [8], 0.159 in [9] and 0.368 in assay [10]. The same compound yielded a z-score in assay [2] of 0.534.
Regarding `O=C1N(Cc2ccccc2)c2ccccc2[C@@H]2OC(c3ccc(OCCCO)cc3)=N[C@]12CCS(=O)(=O)c1ccccc1`, the composite z-score is 1.38 in [1]; 0.274 in assay [3]; 1.61 in assay [4]; 0.246 in assay [5]; 0.0279 in [6]; -0.0575 in [7]. For the same compound, the figures for the composite z-score in [8], in [9] and in assay [10] were -0.807, 0.655 and 1.48, respectively. In assay [2], the z-score was -1.38.
For `C=CCC(OC(C)=O)[C@@H]1[C@@H](N(Cc2ccc(-c3cccc(C(F)(F)F)c3)o2)C(=O)c2ccc(C)cc2)c2cc(OCCCO)ccc2N1C(=O)Cc1ccc2ccccc2c1` (stereo not given in full), the composite z-score in [1] was -0.312; in assay [3] it was -0.628; in [4] it was -0.424; in assay [5] it was -0.352; in assay [6], -0.0704; in assay [7], -0.237. Also, the composite z-score in assay [8] was -0.122; in assay [9] it was -0.127; in [10], 0.236. This compound returned a z-score in assay [2] of 0.237.
In the case of `O=C1C[C@]2(c3ccc([N+](=O)[O-])cc3)C(=O)N(CC(F)(F)F)c3cc(CO)ccc3[C@H]2N1C1CCCCC1`, the composite z-score in [1] is -0.83; in assay [3] it was -1.34; in assay [4], -0.74; in assay [5], -0.624; in assay [6], -0.103; in assay [7], -0.221. Also, the values for the composite z-score in assay [8], in assay [9] and in assay [10] were -0.495, -0.555 and -0.605, respectively. Moreover, the z-score in [2] worked out at 0.909.
Regarding `C=CCNC(=O)[C@H]1[C@@H]2C(=O)O[C@@H](c3ccccc3)[C@@H](c3ccccc3)N2[C@@H](c2ccccc2OCCO)[C@]12C(=O)Nc1ccc(C#CCC(C(=O)OC)C(=O)OC)cc12`, the composite z-score in [1] worked out at 1.46; in [3], 1.07; in [4], 2.02; in [5], 1.24; in assay [6], 0.0914; in assay [7] it was 0.224. In addition, the composite z-score in assay [8] is 0.46; in assay [9] it was 1.37; in [10], 2.13. Further, in assay [2], the z-score is -2.33.
Take `CN1C(=O)C2C=CC(C(O)C#Cc3ccccc3)N(N3CCCCC3)C2C1=O` (stereo not given): the composite z-score in [1] was -1.16; in [3] it was 0.414; in [4], 1.19; in [5], 0.657; in assay [6] it was 0.234; in assay [7], 0.668. Further, the composite z-score worked out at 0.564 in assay [8], 0.494 in assay [9] and 1.04 in [10]. For the same compound, in assay [2], the z-score is -0.451.
In the case of `C=C(CCCC)C(=O)CC[C@@H](OC(=O)c1ccccc1-c1ccccc1C(=O)O)c1ccc(OCCO)cc1`, the composite z-score in [1] was -0.65; in [3], 0.744; in assay [4], -0.487; in assay [5], -0.559; in assay [6] it was -0.096; in [7] it was 0.0278. The composite z-score in assay [8] came out at 0.094; in assay [9], 0.881; in [10], 1.05. In addition, the z-score in assay [2] is -2.71.
For `COCCOC(=O)N1C(=O)[C@@]2(c3cc(C#Cc4ccc(OC)cc4)ccc31)[C@H](c1ccccc1OCCO)N1[C@H](c3ccccc3)[C@H](c3ccccc3)OC(=O)[C@H]1[C@@H]2C(=O)NC[C@H](O)c1ccccc1`, the composite z-score in [1] was 1.44; in [3], 0.46; in assay [4], 1.03; in assay [5] it was 0.427; in [6], -0.0445; in assay [7], 0.0469. Besides, the composite z-score in assay [8] amounted to 0.407; in [9] it was 0.819; in assay [10], 1.86. In addition, in assay [2], the z-score was -2.03.
Regarding `COc1cc2c(cc1OC)CN(C(=O)[C@H]1[C@@H]3C(=O)O[C@@H](c4ccccc4)[C@@H](c4ccccc4)N3[C@@H](c3ccc(O)cc3)[C@]13C(=O)Nc1ccccc13)CC2`, the composite z-score in assay [1] was 1.46; in [3] it was 0.0835; in assay [4] it was 0.92; in assay [5] it was 0.427; in assay [6], -0.166; in assay [7] it was -0.0289. For the same compound, the composite z-score was 0.386 in assay [8], 1.01 in assay [9] and 1.43 in assay [10]. This compound showed a z-score in assay [2] of -2.54.

The values are drawn from PubChem BioAssay.
